This note sets out measurements from PubChem BioAssay (NCATS).

For test [1], the target named is Lysosomal acid glucosylceramidase (Homo sapiens) (UniProt P04062). Kind of test: Glucocerebrosidase-p2 (AID 348; in the data active = potency below about 10 µM; also: potency is read from the fitted curve at half-maximal effect). The note with it: purified GBA, blue fluorogenic substrate, 40 min. Summed up:
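Normal human glucocerebrosidase (0.2 nM) with blue fluorogenic substrate (80 uM final) in citrate/phosphate pH 5.9 with 10mM sodium taurocholate, 0.01% tween-20; 40 min RT, NaOH/glycine stop; fluorescence Ex 365/Em 440; AC50 from a titration from 0.6 nM upwards.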

Test [2] concerns the target Glucocorticoid receptor (Homo sapiens) (UniProt P04150). Kind of test: GR-GFP Redistribution (AID 450;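 active = compounds whose dose series gives a full or clear partial fitted curve of increased nuclear translocation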; also: potency is read from the fitted curve at half-maximal effect). Particulars: U2OS GR-GFP nuclear translocation, laser cytometry, 2 h.
The target is the same in test [3]. Put plainly: GR-EFC Redistribution (AID 451; calls by dose curve; also: potency is read from the fitted curve at half-maximal effect). The note with it: CHO-K1 GR-EFC translocation, beta-gal luminescence, 2 h. Summed up: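 CHO-K1 cells stably expressing nuclear-localized β-gal enzyme acceptor and GR fused C-terminally to the enzyme donor fragment; ligand-driven nuclear translocation restores β-gal by complementation. Compounds titrated up to 46 uM final, 2 h at 37 °C; luminescence read.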

The target of test [4] is Mitogen-activated protein kinase 10 (Mus musculus) (UniProt Q61831). Put plainly: JNK3 AlphaScreen Assay (AID 530).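 Also: kinase came from lysate of stimulated human HepG2 cells; signal reports phosphorylation of biotinylated GST-cJun 1-79 at Ser73 with 10 µM ATP; % is scaled to controls: 0 for no effect and ±100 for the full control effect.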 Summed up:
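Biotinylated GST-cJun(1-79) served as substrate for JNK3 in HepG2 lysates stimulated with IL-1beta and TNF-alpha. ATP was 10 uM final, pH 7.6. Ser73 phosphorylation was quantified by AlphaScreen (680 nm excitation).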
Background: Bead proximity is the source of the signal in Alpha formats.

Test [5] addresses 3',5'-cyclic-AMP phosphodiesterase 4B (Homo sapiens) (UniProt Q07343). Kind of test: qHTS Assay for Inhibitors of PDE-IV (AID 607; active = well fitted activation curve with a large enough effect in the main read-out, with a control signal flat, not every such curve was filed as active; also: % of control where 0% means no effect). An outline of the steps:
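The readout is membrane depolarisation from a cAMP-sensing CNG channel, detected with a potential dye at ex 535/em 590. Cells were HEK293-derived (endogenous PDE-IV) at 1000 cells/well, titrated up to 22.9 uM final.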
(In qHTS, concentration-response curves come from the screen itself.)

Test [6] is described as follows: AP1 Signaling Pathway (AID 357).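 Also: ME-180 reporter cells stimulated with EGF at its EC50 level; % is scaled to controls: 0 for no effect and ±100 for the full control effect.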 Particulars: ME-180 AP-1-bla reporter, EGF-induced, beta-lactamase ratio, 5 h; at 7.69 µM (top of the series) unless noted. An outline of the steps:
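Cells are seeded overnight, exposed to compound titrations and an EC50 level of EGF for 5 hours at 37 °C, then loaded with CCF4 dye for 2.5 hours. Beta-lactamase activity under the AP-1 element is read as a blue/green ratio.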

In test [7] the target is Cytochrome P450 1A2 (Homo sapiens) (UniProt P05177). Kind of test: p450-cyp1a2 (AID 410; calls by dose curve; also: potency is read from the fitted curve at half-maximal effect;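 as to activity change, negative = inhibition: -100% = full effect of reference inhibitor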). An outline of the steps:
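Read-out is luminescence from luciferin produced by CYP1A2 demethylation of Luciferin-ME (100uM, at Km). Detection reagent stopped the 60 min NADPH-dependent reaction; signals were normalized to 57 uM furafylline.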

A short description of test [8]: NFAT Signaling Pathway (AID 444).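 Also: carbachol stimulus at about its EC50 of 1 µM final; % is scaled to controls: 0 for no effect and ±100 for the full control effect.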 The note with it: Jurkat NFAT-bla M1, carbachol, beta-lactamase ratio, 5 h; at 7.69 µM (top of the series) unless noted. Summed up: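 Jurkat cells carrying an NFAT-driven β-lactamase reporter and co-transfected muscarinic M1 receptor were treated with compound plus carbachol (1 uM final, an EC50 level) for 5 h at 37 °C. CCF4 loading followed for 1 h at RT; 460/530 nm ratio gave %activity.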

A short description of test [9]: Stat Signaling Pathway (AID 446).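 Also: ME-180 cervical cancer cells given 40 pM IL-6 alongside compound; SIE-controlled beta-lactamase reporter measured as 460/530 nm FRET emission ratio; % is scaled to controls: 0 for no effect and ±100 for the full control effect.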 The note with it: ME-180 SIE beta-lactamase reporter, IL-6 stimulated, 5 h; at 7.69 µM (top of the series) unless noted. An outline of the steps:
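Emission at 460 and 530 nm (excitation 405 nm) reports SIE-controlled beta-lactamase in ME-180 cells. Cells received compound with 40 pM IL-6 for 5 hrs at 37 C; data scaled between 300 pM IL-6 and 125 nM JAK-inhibitor controls.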

Test [10] has as its target Guanine nucleotide-binding protein G(i) subunit alpha-1 (Homo sapiens) (UniProt P63096). Kind of test: qHTS Assay for Inhibitors of RGS12 GoLoco Motif Activity (Green Fluorophore) (AID 879; active = well fitted curve in the direction sought with a large enough effect; an effect the other way counts as inactive or inconclusive;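 also: 0% = labeled peptide with Gαi1 and full inhibition = labeled peptide alone without protein; negative values mean loss of peptide binding seen as reduced polarization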). Summed up: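 A drop in FITC polarization marked displacement of the FITC-tagged RGS12 GoLoco peptide (10 nM) from Gαi1 (50 nM). Compounds were incubated 10 min at room temperature in Tris pH 7.5 buffer containing 150 mM NaCl, 0.1 mM GDP and 0.05% NP40; unlabeled peptide titration served as control.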

In test [11] the target is Cytochrome P450 3A4 (Homo sapiens) (UniProt P08684). Kind of test: qHTS Assay for Inhibitors and Substrates of Cytochrome P450 3A4 (AID 884; active = well fitted curve in the direction sought with a large enough effect; an effect the other way counts as inactive or inconclusive; also: nearly all actives have a fitted effect of over 50% in size; also: potency is read from the fitted curve at half-maximal effect). Summed up:
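Luminescent readout of luciferin produced by CYP3A4 (20 nM) dealkylation of Luciferin-PPXE, 25 uM (its KM). NADPH-driven reaction ran 60 min at RT after 10 min compound preincubation; data scaled to 57 uM ketoconazole as 100% inhibition.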

The target of test [12] is Cytochrome P450 2D6 (Homo sapiens) (UniProt P10635). Put plainly: qHTS Assay for Inhibitors and Substrates of Cytochrome P450 2D6 (AID 891; active = well fitted curve in the direction sought with a large enough effect; an effect the other way counts as inactive or inconclusive; also: nearly all actives have a fitted effect of over 60% in size; also: potency is read from the fitted curve at half-maximal effect). An outline of the steps: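 Luminescent read-out of luciferin formed by 5 nM human CYP2D6 demethylating 30 uM Luciferin-ME EGE (Km level) over 60 min at room temperature after NADPH regeneration addition. Data normalized to full inhibition by 1.43 uM quinidine.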

Test [13] in a line: qHTS Assay for Identification of Small Molecule Agonists for Hypoxia Response Element Signaling Pathway (AID 914; active = well fitted activation curve with a large enough effect in the signal ratio, with a control signal flat, not every such curve was filed as active; the % refers to the signal ratio; also: % of control where 0% means no effect). Particulars: ME-180 (cervical carcinoma) HRE-bla reporter, beta-lactamase ratio, CoCl2, 17 h; activation: active compounds read high. Summed up: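 HRE-bla ME-180 assay for agonist-like enhancement of an EC50 CoCl2 stimulus: 17 h at 37 degrees Celsius, CCF4 for 2.5 h, ratiometric 460/530 nm signal converted to %Activity and fitted to AC50.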

Test [14] deals with Pyruvate kinase PKM (Homo sapiens) (UniProt P14618). Put plainly: qHTS Assay for Activators of Human Muscle Pyruvate Kinase (AID 954; active = well fitted curve in the direction sought with a large enough effect, not every such curve was filed as active;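 also: 0% = uninhibited enzyme and -100% = no enzyme or full thiadiazolimine inhibition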). Summed up: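 PKM2, human, >95% pure, 0.1 nM; PEP 0.5 mM (Km), ADP 0.1 mM; 50 mM imidazole pH 7.2, 50 mM KCl, 0.01% Tween 20, 0.05% BSA; 1 h RT; luciferase luminescence readout.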
Test [15] concerns the target Alpha-galactosidase A (Homo sapiens) (UniProt P06280). Kind of test: Counterscreen for Glucocerebrosidase Inhibitors: qHTS Assay for Human alpha-Galactosidase at pH 4.5 (AID 992; active = well fitted curve in the direction sought with a large enough effect; an effect the other way counts as inactive or inconclusive; also: 0% is about no effect). Summed up:
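Fluorogenic 4-MU alpha-D-galactoside (80 uM) hydrolysis, 2 nM enzyme, pH 4.5 citrate buffer + 0.005% Tween-20; 20 min RT; NaOH/glycine pH 10 stop; Ex365/Em440. Compounds titrated 0.7 nM–77 uM; Hill-equation AC50.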
In general terms: The purpose of a counterscreen is to sort out artefacts and off-target activity.

Test [16] has as its target alpha-glucosidase (Oryza sativa, rice) (UniProt Q653V4). Put plainly: Counterscreen for Glucocerebrosidase Inhibitors: qHTS Assay for Rice alpha-Glucosidase at pH 5.0 (AID 997; active = well fitted curve in the direction sought with a large enough effect; an effect the other way counts as inactive or inconclusive; also: potency is read from the fitted curve at half-maximal effect;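 as to activity change, negative = inhibition: 0% = full activity with enzyme and -100% = basal without enzyme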). An outline of the steps: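 Endpoint fluorogenic assay at pH 5.0: compounds (0.7 nM to 77 uM) titrated against 4 nM rice enzyme and 400 uM 4-MU-alpha-glucoside for 20 min at room temperature; NaOH/glycine stop, read ex 365/em 440 nm, Hill-fitted AC50.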

The target of test [17] is Cytochrome P450 2C19 (Homo sapiens) (UniProt P33261). Kind of test: qHTS Assay for Inhibitors and Substrates of Cytochrome P450 2C19 (AID 899; active = well fitted curve in the direction sought with a large enough effect; an effect the other way counts as inactive or inconclusive; also: % is scaled to controls: 0 for no effect and ±100 for the full control effect; nearly all actives have a fitted effect of over 60% in size). Summed up:
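In 50mM KPO4, the reaction held 5nM enzyme and KM-level (10uM) Luciferin-H EGE; it ran 60 min at 37C after NADPH regeneration and a 10 min compound preincubation. Luminescence values were scaled to 57uM ketoconazole as complete inhibition.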

Test [18] has as its target Cytochrome P450 3A4 (Homo sapiens) (UniProt P08684). Kind of test: qHTS Assay for Activators of Cytochrome P450 3A4 (AID 885; active = well fitted curve in the direction sought with a large enough effect; an effect the other way counts as inactive or inconclusive; also: nearly all actives have a fitted effect of over 65% in size). Summed up:
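Activators are scored by enhanced luminescence from CYP3A4 conversion of luciferin-PPXE (25uM, equal to KM) to luciferin, after 60 min at RT with an NADPH-regenerating system.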

Several values for one entry are separate records, joined by “and”; a condition that tells them apart may be missing. Identical values can stand only once. Unmarked numbers belong to inactive results. Inconclusive results are not listed. Activity calls are given as the source filed them. Unless noted, calls follow the shape of the dose curve; as a rule, active = well fitted curve in either direction with a large enough effect (not every such curve was filed as active); inconclusive = small, poorly fitted or top-dose-only effect, or another doubt; inactive = flat fitted curve, though single readings scatter.

Chain of Pyruvate kinase PKM (Homo sapiens) (P14618 whole entry, looked up): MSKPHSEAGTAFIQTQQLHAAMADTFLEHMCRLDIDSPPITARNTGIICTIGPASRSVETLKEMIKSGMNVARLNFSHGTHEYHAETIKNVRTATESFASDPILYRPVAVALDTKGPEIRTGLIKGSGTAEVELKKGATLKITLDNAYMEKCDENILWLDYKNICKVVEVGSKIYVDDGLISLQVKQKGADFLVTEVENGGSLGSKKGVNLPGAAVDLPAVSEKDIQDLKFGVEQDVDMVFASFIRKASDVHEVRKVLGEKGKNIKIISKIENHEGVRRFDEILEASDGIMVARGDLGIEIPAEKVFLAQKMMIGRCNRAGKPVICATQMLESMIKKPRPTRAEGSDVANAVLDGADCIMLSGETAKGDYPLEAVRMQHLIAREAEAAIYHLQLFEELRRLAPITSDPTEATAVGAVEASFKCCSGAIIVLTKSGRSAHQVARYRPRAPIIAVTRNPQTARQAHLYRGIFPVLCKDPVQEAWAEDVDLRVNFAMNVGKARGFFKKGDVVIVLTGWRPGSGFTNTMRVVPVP
Chain of 3',5'-cyclic-AMP phosphodiesterase 4B (Homo sapiens) (Q07343 whole entry, looked up): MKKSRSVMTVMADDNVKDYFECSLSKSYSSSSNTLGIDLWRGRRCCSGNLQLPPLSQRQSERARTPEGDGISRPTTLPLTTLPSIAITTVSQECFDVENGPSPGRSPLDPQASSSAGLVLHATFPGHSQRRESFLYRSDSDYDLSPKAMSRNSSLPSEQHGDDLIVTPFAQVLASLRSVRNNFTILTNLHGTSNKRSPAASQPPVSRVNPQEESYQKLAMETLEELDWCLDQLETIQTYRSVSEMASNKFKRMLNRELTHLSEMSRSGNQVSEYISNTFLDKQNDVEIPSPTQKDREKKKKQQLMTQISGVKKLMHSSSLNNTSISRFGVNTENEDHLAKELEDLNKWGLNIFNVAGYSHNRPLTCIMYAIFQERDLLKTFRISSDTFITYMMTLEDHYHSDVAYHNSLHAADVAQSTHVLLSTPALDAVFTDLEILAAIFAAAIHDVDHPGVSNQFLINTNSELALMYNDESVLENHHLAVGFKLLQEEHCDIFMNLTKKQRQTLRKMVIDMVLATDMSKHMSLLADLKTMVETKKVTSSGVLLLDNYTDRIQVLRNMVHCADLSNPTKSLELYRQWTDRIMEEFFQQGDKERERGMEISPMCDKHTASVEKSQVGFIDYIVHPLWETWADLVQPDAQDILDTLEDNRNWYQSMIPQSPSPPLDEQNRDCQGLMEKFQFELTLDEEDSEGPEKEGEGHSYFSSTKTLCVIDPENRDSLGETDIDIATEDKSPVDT
Chain of Alpha-galactosidase A (Homo sapiens) (P06280 whole entry, looked up): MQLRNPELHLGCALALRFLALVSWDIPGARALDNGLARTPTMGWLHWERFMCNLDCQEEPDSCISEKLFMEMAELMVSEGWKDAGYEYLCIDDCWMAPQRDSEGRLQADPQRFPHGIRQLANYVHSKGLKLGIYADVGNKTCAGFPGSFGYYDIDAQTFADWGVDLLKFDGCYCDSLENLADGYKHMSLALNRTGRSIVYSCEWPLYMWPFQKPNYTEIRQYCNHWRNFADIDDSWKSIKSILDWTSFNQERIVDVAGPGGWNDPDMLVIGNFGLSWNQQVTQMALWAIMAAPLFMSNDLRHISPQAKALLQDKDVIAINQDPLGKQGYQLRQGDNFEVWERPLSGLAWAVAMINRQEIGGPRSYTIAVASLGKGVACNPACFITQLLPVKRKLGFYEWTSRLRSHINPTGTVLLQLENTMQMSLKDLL
Chain of Glucocorticoid receptor (Homo sapiens) (P04150 whole entry, looked up, the tested form may be a part): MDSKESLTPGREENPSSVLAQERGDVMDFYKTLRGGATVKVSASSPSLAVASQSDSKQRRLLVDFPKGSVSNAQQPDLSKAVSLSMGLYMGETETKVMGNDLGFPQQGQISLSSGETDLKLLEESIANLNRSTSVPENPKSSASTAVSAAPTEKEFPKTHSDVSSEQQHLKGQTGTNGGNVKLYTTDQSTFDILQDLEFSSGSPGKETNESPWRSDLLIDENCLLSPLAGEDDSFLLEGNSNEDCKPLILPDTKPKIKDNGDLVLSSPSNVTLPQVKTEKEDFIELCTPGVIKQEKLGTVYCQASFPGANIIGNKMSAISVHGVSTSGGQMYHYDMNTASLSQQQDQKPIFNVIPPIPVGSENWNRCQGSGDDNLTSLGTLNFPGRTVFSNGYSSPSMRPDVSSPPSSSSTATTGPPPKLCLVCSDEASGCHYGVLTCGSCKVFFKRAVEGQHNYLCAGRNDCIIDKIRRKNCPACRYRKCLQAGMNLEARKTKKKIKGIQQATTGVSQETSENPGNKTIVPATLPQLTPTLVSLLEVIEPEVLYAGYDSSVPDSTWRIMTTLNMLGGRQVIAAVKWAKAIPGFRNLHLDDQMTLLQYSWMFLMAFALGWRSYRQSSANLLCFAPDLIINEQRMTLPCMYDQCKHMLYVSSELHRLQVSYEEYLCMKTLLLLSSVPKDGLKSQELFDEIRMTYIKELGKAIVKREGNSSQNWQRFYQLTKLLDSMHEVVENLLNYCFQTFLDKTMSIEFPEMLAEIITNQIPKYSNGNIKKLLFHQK
Chain of Cytochrome P450 1A2 (Homo sapiens) (P05177 whole entry, looked up): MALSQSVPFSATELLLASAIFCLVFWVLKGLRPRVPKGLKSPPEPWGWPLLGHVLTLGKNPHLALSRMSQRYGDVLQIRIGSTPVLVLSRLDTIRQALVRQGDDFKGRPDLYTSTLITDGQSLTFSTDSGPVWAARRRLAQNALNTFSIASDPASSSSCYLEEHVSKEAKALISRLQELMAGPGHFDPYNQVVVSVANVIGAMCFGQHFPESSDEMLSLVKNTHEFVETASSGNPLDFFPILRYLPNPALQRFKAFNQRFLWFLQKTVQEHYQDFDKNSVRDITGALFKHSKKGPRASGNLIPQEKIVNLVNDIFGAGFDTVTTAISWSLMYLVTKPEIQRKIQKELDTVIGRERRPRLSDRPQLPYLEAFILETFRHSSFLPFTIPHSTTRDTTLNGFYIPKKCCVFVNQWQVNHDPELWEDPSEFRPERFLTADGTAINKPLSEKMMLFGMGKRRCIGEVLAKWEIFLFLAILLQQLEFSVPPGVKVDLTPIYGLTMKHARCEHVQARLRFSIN
Chain of Cytochrome P450 3A4 (Homo sapiens) (P08684 whole entry, looked up): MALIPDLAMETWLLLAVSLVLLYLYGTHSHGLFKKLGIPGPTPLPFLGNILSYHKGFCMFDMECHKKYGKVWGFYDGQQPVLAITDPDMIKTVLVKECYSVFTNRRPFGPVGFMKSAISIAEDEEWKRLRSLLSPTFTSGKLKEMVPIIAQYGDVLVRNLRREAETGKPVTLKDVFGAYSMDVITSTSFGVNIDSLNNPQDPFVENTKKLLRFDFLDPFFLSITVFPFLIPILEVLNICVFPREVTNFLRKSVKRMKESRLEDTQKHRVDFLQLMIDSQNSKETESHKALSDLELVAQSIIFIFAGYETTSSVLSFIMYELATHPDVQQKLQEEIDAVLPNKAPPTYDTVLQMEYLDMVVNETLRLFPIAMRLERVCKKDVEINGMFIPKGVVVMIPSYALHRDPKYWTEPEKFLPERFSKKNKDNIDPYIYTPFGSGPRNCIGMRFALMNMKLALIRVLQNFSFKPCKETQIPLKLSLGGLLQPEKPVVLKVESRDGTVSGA
Chain of Guanine nucleotide-binding protein G(i) subunit alpha-1 (Homo sapiens) (P63096 whole entry, looked up): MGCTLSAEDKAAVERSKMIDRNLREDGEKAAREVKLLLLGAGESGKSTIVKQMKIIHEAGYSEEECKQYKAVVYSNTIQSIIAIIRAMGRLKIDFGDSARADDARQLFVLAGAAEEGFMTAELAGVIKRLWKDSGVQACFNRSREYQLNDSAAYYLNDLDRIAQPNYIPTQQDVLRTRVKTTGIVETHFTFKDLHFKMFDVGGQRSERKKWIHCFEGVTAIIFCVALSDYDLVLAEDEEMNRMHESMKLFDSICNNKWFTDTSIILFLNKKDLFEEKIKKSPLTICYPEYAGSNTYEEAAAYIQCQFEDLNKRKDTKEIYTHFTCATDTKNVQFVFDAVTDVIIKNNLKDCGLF
Chain of Cytochrome P450 2D6 (Homo sapiens) (P10635 whole entry, looked up): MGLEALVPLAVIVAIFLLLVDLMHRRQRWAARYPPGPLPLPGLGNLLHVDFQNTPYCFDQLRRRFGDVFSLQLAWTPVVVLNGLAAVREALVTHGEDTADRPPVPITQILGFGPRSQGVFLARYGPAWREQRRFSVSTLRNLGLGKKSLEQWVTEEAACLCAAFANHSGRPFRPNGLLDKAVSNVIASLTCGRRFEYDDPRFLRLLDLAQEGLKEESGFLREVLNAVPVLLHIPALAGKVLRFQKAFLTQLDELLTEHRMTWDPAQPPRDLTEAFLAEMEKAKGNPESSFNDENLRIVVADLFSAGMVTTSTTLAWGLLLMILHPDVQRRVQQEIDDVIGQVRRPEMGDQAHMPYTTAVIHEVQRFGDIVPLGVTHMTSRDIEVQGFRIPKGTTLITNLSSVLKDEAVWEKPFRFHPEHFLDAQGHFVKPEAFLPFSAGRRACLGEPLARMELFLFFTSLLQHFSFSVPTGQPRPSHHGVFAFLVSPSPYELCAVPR
Chain of Lysosomal acid glucosylceramidase (Homo sapiens) (P04062 whole entry, looked up): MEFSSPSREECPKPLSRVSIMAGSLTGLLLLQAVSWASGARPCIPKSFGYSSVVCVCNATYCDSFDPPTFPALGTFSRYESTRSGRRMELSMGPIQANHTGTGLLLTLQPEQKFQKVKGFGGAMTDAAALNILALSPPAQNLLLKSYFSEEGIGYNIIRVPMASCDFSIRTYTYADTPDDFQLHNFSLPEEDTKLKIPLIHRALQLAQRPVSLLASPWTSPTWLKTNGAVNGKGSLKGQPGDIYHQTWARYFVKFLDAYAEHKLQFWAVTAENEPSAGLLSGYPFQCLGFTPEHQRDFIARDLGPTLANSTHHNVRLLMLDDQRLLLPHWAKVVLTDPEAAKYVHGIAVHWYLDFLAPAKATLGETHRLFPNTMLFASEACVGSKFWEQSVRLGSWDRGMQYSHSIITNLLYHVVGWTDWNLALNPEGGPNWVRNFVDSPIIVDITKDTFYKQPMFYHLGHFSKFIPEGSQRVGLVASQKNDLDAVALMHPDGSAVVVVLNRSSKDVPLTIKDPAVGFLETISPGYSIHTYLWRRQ

As for `COc1ncc2nc(-c3cc(F)cc(F)c3)c(=O)n(CCc3ccccc3)c2n1`, the Potency in [1] is above 11.4 µM; in [2], above 9.22 µM; in [3], above 46 µM. Moreover, the Potency result in [4] was “inactive”.

As for `CC(C)c1ccc(O)c(O)c(=O)c1` (tested in a mixture with another compound), the Potency was above 11.4 µM in [1], above 46 µM in test [2] and above 9.22 µM in test [3]. In addition, the Potency entry in test [4] and in test [5] was “inactive” each time.

As for `CN1CCc2cc(Cl)c(O)cc2[C@H](c2ccccc2)C1`, the values for the activity change, negative = inhibition in [6] and in test [8] were 15.7% [at 38 µM] and -3.81% [at 38 µM], respectively. Moreover, the Potency is 31.6 µM (active) in test [7], above 46 µM in test [2], above 46 µM in test [3] and 0.631 µM (active) in test [12]. Further, in test [9], the activity, negative = inhibition is 19.6% [at 38 µM]. Further, the Potency result in test [4], in [5], in test [11] and in [16] was “inactive” in each case. For the same compound, the compound was called inactive in test [10], in test [14] and in test [15]. The activation in test [13] was -21.3%.

With `OC[C@@H]1NC[C@@H](O)[C@H]1O`, the activity change, negative = inhibition in test [6] was 0.107% [at 38 µM]; in test [8] it was 8.18% [at 38 µM]. Further, the Potency entry in [7], in [4] and in test [5] was “inactive” in each case. In addition, the activity, negative = inhibition in test [9] is -5.61% [at 38 µM]. Besides, the Potency in test [2] was above 46 µM; in test [3] it was above 46 µM; in test [16], 12.6 µM (active). In addition, the outcome in test [10] and in [14] was inactive.

For `CCCCCCCCCC[Si](C)(C)CCC(=O)N[C@@H](Cc1ccc(C)cc1)c1ccccc1`, the activity change, negative = inhibition in test [6] is 20.2% [at 38 µM]; in [8], -7.96% [at 38 µM]. Moreover, the Potency was 31.6 µM (active) in test [7], above 46 µM in test [2] and above 46 µM in test [3]. Besides, the activity, negative = inhibition in test [9] was -5.69% [at 38 µM]. Further, the Potency entry in test [4], in test [5], in test [17] and in test [16] was “inactive” each time. In addition, the result in test [10], in test [14] and in [15] was inactive.

On to `C[C@H]1CN(S(=O)(=O)c2cccc3cnccc23)CCN1`, for which the values for the activity change, negative = inhibition in test [6] and in [8] were -12.4% [at 38 µM] and 1.25% [at 38 µM], respectively. Besides, the Potency entry in test [7], in test [4], in test [5], in [18] and in test [16] was “inactive” throughout. For the same compound, in test [9], the activity, negative = inhibition is 2.7% [at 38 µM]. Besides, the Potency in [2] and in test [3] was above 46 µM in each case. For the same compound, the call in [10], in test [14] and in [15] was inactive.

As for `CC(C)[C@@H]1NC(=O)[C@H](CCCCN)NC(=O)[C@H](Cc2c[nH]c3ccccc23)NC(=O)[C@H](Cc2ccc(O)cc2)NC(=O)[C@H](C)N(C)C(=O)[C@H](Cc2ccccc2)NC1=O`, the activity change, negative = inhibition in test [6] was 15.3% [at 38 µM]; in test [8], -3.97% [at 38 µM]. Moreover, the Potency result in test [7], in test [4], in test [5] and in test [18] was “inactive” throughout. In addition, in test [9], the activity, negative = inhibition was -2.13% [at 38 µM]. The Potency in test [2] is above 46 µM; in [3], above 46 µM; in test [11], 3.98 µM (active). Further, the compound was called inactive in test [10], in test [14] and in test [15].

Regarding `C#C[C@H](N)CCC(=O)O`, the activity change, negative = inhibition in test [6] was 2.59% [at 38 µM]; in test [8], -4.34% [at 38 µM]. The Potency entry in test [7], in test [4], in test [5], in [12] and in test [16] was “inactive” in each case. For the same compound, the activity, negative = inhibition in test [9] is 1.65% [at 38 µM]. Further, the Potency in test [2] and in test [3] was above 46 µM each time. The result in test [10], in test [14] and in [15] was inactive.

For the compound `CC(C)C[C@H](NC(=O)[C@@H](O)[C@@H](N)Cc1ccccc1)C(=O)O`, the activity change, negative = inhibition is 16.3% [at 38 µM] and 2.81% [at 38 µM] in [6]; -15.3% [at 38 µM] and -3.04% [at 38 µM] in test [8]. Also, the Potency entry in test [7], in test [4], in [5] and in test [16] was “inactive” each time. Further, the activity, negative = inhibition in [9] is 25.1% [at 38 µM] and 3.44% [at 38 µM]. The Potency in test [2] and in [3] was above 46 µM throughout. The result in test [10], in test [14] and in test [15] was inactive.

On to `Cc1ccccc1N1CCN(S(=O)(=O)C[C@@]23CC[C@H](C[C@H]2NC(=O)[C@@H](N)CCS(C)(=O)=O)C3(C)C)CC1`, for which the activity change, negative = inhibition was 28.6% [at 38 µM] in test [6] and 14% [at 38 µM] in test [8]. Further, the Potency result in [7], in test [4], in test [5], in [18] and in test [16] was “inactive” throughout. The activity, negative = inhibition in test [9] was -9.73% [at 38 µM]. Also, the Potency was above 46 µM in [2], above 46 µM in [3] and 3.16 µM (active) in test [11]. Moreover, the outcome in test [10], in [14] and in test [15] was inactive.
